37 molecules from PubChem BioAssay (NCATS) can be followed below.

Assay [1] in a line: qHTS for Inhibitors of the Functional Ribonucleoprotein Complex (vRNP) of Lassa (LASV) Arenavirus: LASV Primary Screen - GLuc reporter signal (AID 1347082; calls by dose curve; tested in HEK293 reporter line; also: series mostly up to about 57 µM; nearly all actives have a fitted effect of over 60% in size).
Assay [2] can be described thus: qHTS for Inhibitors of the Functional Ribonucleoprotein Complex (vRNP) of Lassa (LASV) Arenavirus: Viability assay - alamar blue signal for LASV Primary Screen (AID 1347083; calls by dose curve; tested in HEK293 reporter line; also: nearly all actives have a fitted effect of over 80% in size; also: potency is read from the fitted curve at half-maximal effect; as to activity change, negative = reduced viability: series mostly up to about 57 µM). On the technique in general: In qHTS, concentration-response curves come from the screen itself.
A short description of assay [3]: qHTS for Inhibitors of the Functional Ribonucleoprotein Complex (vRNP) of Lymphocytic Choriomeningitis Arenaviruses (LCMV): Viability assay - alamar blue signal for LCMV Primary Screen (AID 1347085; calls by dose curve; tested in HEK293 reporter line; also: nearly all actives have a fitted effect of over 80% in size; also: potency is read from the fitted curve at half-maximal effect; as to activity change, negative = lower viability: series mostly up to about 57 µM).
The target in assay [4] is Nucleoprotein (Lymphocytic choriomeningitis virus (strain Armstrong)) (UniProt P09992). The assay is described as follows: qHTS for Inhibitors of the Functional Ribonucleoprotein Complex (vRNP) of Lymphocytic Choriomeningitis Arenaviruses (LCMV): LCMV Primary Screen - GLuc reporter signal (AID 1347086). Also: series mostly up to about 57 µM; nearly all actives have a fitted effect of over 70% in size.

Results filed as inconclusive are left out. Unmarked numbers belong to inactive results. Activity calls are given as the source filed them. Unless noted, calls follow the shape of the full dose curve.
% is scaled to controls: 0 for no effect and ±100 for the full control effect.

Sequence of Nucleoprotein (Lymphocytic choriomeningitis virus (strain Armstrong)) (P09992 whole entry, looked up): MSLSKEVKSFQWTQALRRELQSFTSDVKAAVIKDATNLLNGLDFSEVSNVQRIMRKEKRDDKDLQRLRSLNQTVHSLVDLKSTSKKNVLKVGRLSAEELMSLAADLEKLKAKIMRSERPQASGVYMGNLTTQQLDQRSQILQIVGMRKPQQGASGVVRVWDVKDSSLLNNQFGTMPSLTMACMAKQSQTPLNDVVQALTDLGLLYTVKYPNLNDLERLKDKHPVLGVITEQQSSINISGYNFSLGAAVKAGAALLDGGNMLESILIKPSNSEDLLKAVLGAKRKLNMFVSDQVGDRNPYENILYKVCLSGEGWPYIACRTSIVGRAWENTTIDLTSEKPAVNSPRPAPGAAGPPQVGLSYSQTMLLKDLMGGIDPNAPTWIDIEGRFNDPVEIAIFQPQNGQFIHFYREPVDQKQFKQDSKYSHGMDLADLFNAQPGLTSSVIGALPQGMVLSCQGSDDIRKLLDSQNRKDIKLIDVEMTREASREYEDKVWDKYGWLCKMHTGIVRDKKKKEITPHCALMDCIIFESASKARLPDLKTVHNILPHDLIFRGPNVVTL

Take `CC1(C)C[C@H]2C3=CCC4[C@@]5(C)CC[C@H](O)[C@](C)(CO)C5CC[C@@]4(C)[C@]3(C)C[C@@H](O)[C@@]2(CO)[C@@H](O)[C@@H]1O` (stereo partly drawn): the Potency entry in assay [1], in assay [2], in assay [3] and in assay [4] was “inactive” throughout.
Take `C[C@@H]1O[C@@H](OC2C(O)C(OCCc3ccc(O)c(O)c3)OC(CO)C2OC(=O)/C=C/c2ccc(O)c(O)c2)[C@H](O)[C@H](O)[C@H]1O` (stereo partly drawn): the Potency entry in assay [1], in assay [2], in assay [3] and in assay [4] was “inactive” throughout.
With `COC(=O)N1c2ccccc2C23[C@@H]4CN5CCC[C@]6(CCC12C(O)(C6)C4=O)[C@H]53`, the Potency result in assay [1], in assay [2], in assay [3] and in assay [4] was “inactive” in each case.
For the molecule `COC(=O)c1ccc(=O)c2nc3/c(=C/O)c(O)cc(=O)c3[nH]c12`, the Potency entry in assay [1], in assay [2], in assay [3] and in assay [4] was “inactive” in each case.
For `O=c1cc(-c2ccc(O)cc2)oc2cc(OC3OC(CO)C(O)C(O)C3O)c(C3OC(CO)C(O)C(O)C3O)c(O)c12` (stereo not drawn), the Potency result in assay [1], in assay [2], in assay [3] and in assay [4] was “inactive” throughout.
On to `COc1cc(CCc2cc(NC(=O)c3ccc(N4C[C@@H](C)N[C@@H](C)C4)cc3)n[nH]2)cc(OC)c1`, for which the Potency entry in assay [1] and in assay [4] was “inactive” in each case. Moreover, the Potency in assay [2] is 34.3 µM (active); in assay [3] it was 43.2 µM (active).
`CCCCCCCC1CCC(=O)O1` (stereo not drawn): the Potency result in assay [1], in assay [2], in assay [3] and in assay [4] was “inactive” each time.
As for `CC(C)(O)C1CC[C@@](C)([C@@H]2CC[C@]3(C)[C@H]2[C@H](O)CC2[C@@]4(C)CCC(O)C(C)(C)C4C(OC4OC(CO)C(O)C(O)C4O[C@@H]4OCC(O)C(O)C4O)C[C@]23C)O1` (stereo partly drawn), the Potency entry in assay [1], in assay [2], in assay [3] and in assay [4] was “inactive” each time.
`CC1=C(C(=O)O)N2C(=O)C(NC(=O)CCCC(=O)O)C2SC1` (stereo not drawn): the Potency result in assay [1], in assay [2], in assay [3] and in assay [4] was “inactive” in each case.
With `CN1CCc2cc3c(cc2C1)OCO3`, the Potency result in assay [1], in assay [2], in assay [3] and in assay [4] was “inactive” throughout.
Take `Cc1nc(C(N)=O)nc2ccccc12`: the Potency entry in assay [1], in assay [2], in assay [3] and in assay [4] was “inactive” each time.
In the case of `C=C1C[C@]23CC[C@H]4C(CO)(CO)C[C@@H](O)C[C@@]4(C)[C@@H]2CC[C@H]1C3`, the Potency result in assay [1], in assay [2], in assay [3] and in assay [4] was “inactive” each time.
On to `O=C(O)[C@H](O)[C@@H](O)C(=O)O`, for which the Potency entry in assay [1], in assay [2], in assay [3] and in assay [4] was “inactive” each time.
`CCCCCCCCCC(=O)OCC`: the Potency entry in assay [1], in assay [2], in assay [3] and in assay [4] was “inactive” each time.
With `O=C1NC(=S)NC1=Cc1ccc(O)cc1`, the Potency entry in assay [1], in assay [2], in assay [3] and in assay [4] was “inactive” in each case.
With `CCCC1CCOC(C)S1` (stereo not drawn), the Potency entry in assay [1], in assay [2], in assay [3] and in assay [4] was “inactive” throughout.
Consider `CC(C)CNC(=O)/C=C/C=C/CCCCCC/C=C/c1ccc2c(c1)OCO2`, for which the Potency entry in assay [1], in assay [2], in assay [3] and in assay [4] was “inactive” throughout.
In the case of `O=C1c2cc(CO)cc(O)c2C(=O)c2c(O[C@@H]3OC(CO)[C@@H](O)[C@@H](O)[C@@H]3O)cccc21` (stereo partly drawn), the Potency result in assay [1], in assay [2], in assay [3] and in assay [4] was “inactive” throughout.
Turning to `CC(=O)OC(C)c1ccccc1` (stereo not drawn), the Potency entry in assay [1], in assay [2], in assay [3] and in assay [4] was “inactive” in each case.
`CO[C@H]1[C@@H]2C=CO[C@@H](O[C@H]3O[C@@H](CO)[C@H](O)[C@@H](O)[C@@H]3O)[C@@H]2[C@@]2(CO)O[C@@H]12`: the Potency entry in assay [1], in assay [2], in assay [3] and in assay [4] was “inactive” each time.
As for `COc1cc(O)cc2c1[C@@H]1Oc3c(ccc(O)c3CC=C(C)C)[C@@H]1CO2`, the Potency result in assay [1], in assay [2], in assay [3] and in assay [4] was “inactive” throughout.
For `O=C(/C=C/c1ccc(O)c(O)c1)O[C@@H]1C[C@](O)(C(=O)O)C[C@@H](O)[C@H]1O`, the Potency entry in assay [1], in assay [2], in assay [3] and in assay [4] was “inactive” throughout.
For the molecule `COC1CC(C)C(OC)c2cc(O)cc(c2O)NC(=O)C(C)=CC=CC(C)C(OC(N)=O)C(C)=CC(C)C1OC` (stereo not drawn), the Potency entry in assay [1], in assay [2], in assay [3] and in assay [4] was “inactive” each time.
`COc1c(O)c(O)c2oc(-c3ccccc3)cc(=O)c2c1OC`: the Potency result in assay [1], in assay [2], in assay [3] and in assay [4] was “inactive” throughout.
Take `CCCCCCCCCCCC`: the Potency entry in assay [1], in assay [2], in assay [3] and in assay [4] was “inactive” in each case.
As to `C#CCCCCCCCCCCCc1ccco1`, the Potency result in assay [1], in assay [2], in assay [3] and in assay [4] was “inactive” each time.
For the molecule `C[C@@H]1NC(=O)N[C@@H]1CCCCCC(=O)O`, the Potency result in assay [1], in assay [2], in assay [3] and in assay [4] was “inactive” throughout.
`CC(=O)O[C@H]1C[C@@H]2CC[C@H]3[C@H]4C[C@H]([N+]5(C)CCCCC5)[C@@H](OC(C)=O)[C@@]4(C)CC[C@@H]3[C@@]2(C)C[C@H]1N1CCCCC1`: the Potency entry in assay [1], in assay [2], in assay [3] and in assay [4] was “inactive” each time.
Take `CNc1ncnc2c1ncn2[C@@H]1O[C@H](CO)C(O)[C@H]1O` (stereo partly drawn): the Potency result in assay [1], in assay [2], in assay [3] and in assay [4] was “inactive” each time.
As for `C=C(C)[C@@H]1CCC2=CCC[C@@H](C)[C@]2(C)C1`, the Potency result in assay [1], in assay [2], in assay [3] and in assay [4] was “inactive” each time.
In the case of `CC/C=C\C/C=C\C/C=C\C/C=C\C=C\C(O)CCCC(=O)O` (stereo not drawn), the activity change, negative = inhibition was 1.12% [at 0.757 µM] in assay [1] and 1.64% [at 0.757 µM] in assay [4]. Further, the activity change, negative = reduced viability in assay [2] is 9.64% [at 0.757 µM]. Further, the activity change, negative = lower viability in assay [3] is 6.07% [at 0.757 µM].
Consider `CN1CC(=O)N2C(Cc3c([nH]c4ccccc34)[C@H]2c2ccc3c(c2)OCO3)C1=O` (stereo partly drawn), for which the Potency result in assay [1], in assay [2], in assay [3] and in assay [4] was “inactive” throughout.
`OC[C@H]1O[C@@H](O[C@@H]2OC=C[C@H]3[C@H](O)[C@@H]4O[C@]4(CO)[C@@H]23)[C@H](O)[C@@H](O)[C@@H]1O`: the Potency entry in assay [1], in assay [2], in assay [3] and in assay [4] was “inactive” in each case.
For the molecule `CC(=O)OC[C@H]1O[C@@H](Oc2cc(O)cc3oc(-c4ccc(O)cc4)cc(=O)c23)[C@H](O[C@@H]2O[C@@H](C)[C@H](O)[C@@H](O)[C@H]2O)[C@@H](O)[C@@H]1O`, the Potency entry in assay [1], in assay [2], in assay [3] and in assay [4] was “inactive” in each case.
For the molecule `C=C1[C@H]2CC[C@@H]3[C@H]2C(C)(C)CCC[C@]13C`, the Potency result in assay [1], in assay [2], in assay [3] and in assay [4] was “inactive” throughout.
Take `NCCC[C@H](N)CC(=O)N[C@H]1CNC(=O)[C@H]([C@H]2C[C@H](O)N=C(N)N2)NC(=O)C(=CNC(N)=O)NC(=O)[C@H](CO)NC(=O)[C@H](CO)NC1=O`: the Potency result in assay [1], in assay [2], in assay [3] and in assay [4] was “inactive” throughout.
On to `COc1c2c(nc3occc13)C(CC=C(C)C)(OC)C(OC(C)=O)CC2` (stereo not drawn), for which the Potency entry in assay [1], in assay [2], in assay [3] and in assay [4] was “inactive” in each case.
